# According to PubChem BioAssay AID1508622 (National Center for Advancing Translational Sciences (NCATS), 2021):
# The source made the active and inactive calls. Entries that show only a call come without a potency. Calls come from the whole dose curve; as a rule, active = well fitted activation curve with a large enough effect; inconclusive = small, poorly fitted or top-dose-only effect; inactive = no such curve, though single readings can be large or run the other way.
# Assay: Confirmatory qHTS for Identification of Small Molecule Activators of Huntingtin-Antisense Promoter Activity
# Settings: HEK293 HTT-AS promoter firefly luciferase reporter, 24 h; series mostly up to 57.5 µM
# Summary of the method: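 2,500 luciferase reporter HEK293 cells/well; 24 h culture; cpds up to 57.5 uM final, PTC124 50 uM ctrl; 24 h, 37C; Dual-Glo FLuc reagent, 10 min RT; lum. Norm.: vehicle 0%, zero RLU -100%.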
# Potency is the fitted concentration of half-maximal effect.
row,Structure (SMILES),Potency
1,CC(C)(C)C(=O)NCCc1nc2ccccc2n1CCCCOc1ccc(Cl)cc1,inactive
2,COc1cc(NC(=O)c2cc3c(s2)-c2ccccc2OC3)cc(OC)c1OC,inactive
3,Cc1cccc(N2CCN(C(=O)C3CCCN(S(=O)(=O)c4ccc5c(c4)oc(=O)n5C)C3)CC2)c1C (centres undefined),inactive
4,COC(=O)c1c(C)oc2ccc(N(C(=O)c3ccncc3)S(=O)(=O)c3ccc(Br)cc3)cc12,inactive
5,Cc1ccc(C)c(NC(=O)C(=O)NCC(c2cccnc2)N2CCN(c3ccc(F)cc3)CC2)c1 (centres undefined),inactive
6,CCN(Cc1ccccc1)C(=O)C1CCN(S(=O)(=O)c2c(C)noc2/C=C/c2ccc(C)cc2)CC1,inactive
7,Cn1c(=O)n(C)c2cc(NS(=O)(=O)c3ccc(C(C)(C)C)cc3)c(NCc3ccccc3)cc21,inactive
8,CCOc1ccc(C(=O)Nc2ccc(-n3nncc3-c3ccc(OC)cc3)cc2)cc1,inactive
9,COc1ccc(CNC(=O)c2ccc3c(c2)CCN3S(=O)(=O)c2ccc(C)cc2)cc1,inactive
10,Cc1cccc(N2CCN(C(=O)c3ccc4c(c3)CCN4S(=O)(=O)c3ccccc3)CC2)c1C,inactive
11,CN(CC(=O)Nc1ccc(OC(F)(F)F)cc1)S(=O)(=O)c1ccc2c(c1)CCC(=O)N2,inactive
12,Cc1ccc(CSC2=Nc3ccccc3C3=NC(CC(=O)NC4CCCCC4)C(=O)N23)cc1 (centres undefined),inactive
13,CCOC(=O)c1cc2c(=O)n3ccccc3nc2n(CC2CCCO2)c1=NC(=O)c1cc(C)cc(C)c1 (centres undefined),inactive
14,O=C(Nc1ccc(Br)cc1)c1ccc(Br)c(S(=O)(=O)N2CCCCC2)c1,inactive
15,COc1ccc(CN2CCc3c(c(=O)n4ncc(C(=O)N5CCN(c6ccccc6OC)CC5)c4n3C)C2)cc1,inactive
16,CCCc1cc(N2CCN(c3ccc(OC)cc3)CC2)n2cnnc2n1,inactive
17,Cc1ccccc1Nc1sc(C(=O)c2ccc(F)cc2)c(N)c1C(=O)NCCc1ccccc1,inactive
18,Cc1cccc(NC(=O)Cn2c(=O)oc3cc(S(=O)(=O)N4CCCCCC4)ccc32)c1,inactive
19,CCOc1ccc(-c2nc(CSCC(=O)NCCc3ccc(OCC)c(OCC)c3)c(C)o2)cc1,inactive
20,CN[C@H]1[C@@H](O)[C@@H]2O[C@@H]3O[C@H](C)CC(=O)[C@]3(O)O[C@@H]2[C@@H](NC)[C@H]1O,inactive

row,Structure (SMILES),Potency
1,Cc1nc(Nc2n[nH]c3c2CN(C(=O)N[C@H](CN(C)C)c2ccccc2)C3(C)C)c2sccc2n1,inactive
2,O=C(NCc1ccccc1)c1cc2ccc3cccnc3c2[nH]1,2.13 µM (active)
3,Cc1ccccc1Nc1c(-c2cccnc2)nc2cccc(C)n12,inactive
4,COc1ccc(N(Cc2ccccc2)C(=O)c2nc(SC)ncc2Cl)cc1,inactive
5,Cc1ccc2c(c1)N(C(=O)c1ccc(F)cc1)C(C)(C)CC2(C)c1ccccc1 (centres undefined),inactive
6,O=C(NCCc1csc(-c2ccc(F)cc2)n1)c1cccc(F)c1,inactive
7,Cc1cc(C)cc(N2C(=O)CSC23C(=O)N(Cc2c(F)cccc2Cl)c2ccccc23)c1 (centres undefined),inactive
8,CC(C)OCc1cc(CN2CCN(c3cccc(C(F)(F)F)c3)CC2)c(O)c2ncccc12,inactive
9,COc1cccc(NS(=O)(=O)c2ccc3[nH]cc(C(=O)NCCc4ccc(C)cc4)c(=O)c3c2)c1,inactive
10,CC(C)[C@H](C(=O)Nc1ccc(C(=O)NO)cc1)c1ccccc1,1.9 µM (active)
11,CCCOc1ccc(C2c3c(-c4ccccc4O)n[nH]c3C(=O)N2CCCOCC)cc1OCC (centres undefined),inactive
12,COc1ccc(N2CCN(Cc3nc4c(c(=O)n(C)c(=O)n4C)n3C(C)C)CC2)cc1,inactive
13,CCn1c(SCc2cccc(Br)c2)nnc1-c1nonc1NC(C)=O,inactive
14,Cn1c(NCCN(CCO)CCCc2ccc([N+](=O)[O-])cc2)cc(=O)n(C)c1=O,inactive
15,COc1ccc(S(=O)(=O)Nc2cc3c(C(=O)OC(C)C)c(C)oc3c3ccccc23)cc1,inactive
16,Cc1ccccc1-c1noc(CSc2nc3ccccc3[nH]2)n1,inactive
17,COc1ccc(Cn2c(CO)cnc2SCc2ccc(F)cc2)cc1,inactive
18,CCOC(=O)c1cnc2ccc(OC)cc2c1Nc1ccc(OCc2ccccc2Cl)cc1,inactive
19,CCc1ccc(OCC2c3cc(OC)c(OC)cc3CCN2C(=O)COc2ccccc2)cc1 (centres undefined),inactive
